# Bioassay records: PubChem BioAssay, National Center for Advancing Translational Sciences (NCATS)
# Only some compounds are listed: those with a hit (about 2.4% of all), similar ones and a draw of the others.
# Tb PFK inh – qHTS Assay to Find Inhibitors of T. brucei phosphofructokinase; T. brucei PFK, ADP-Glo luminescence; Potency, µM (titrated, usually from 57.5 µM), inactives show at the top dose activity, negative = inhibition, most hits filed as inhibitors; hit rate 0.17% among 330,000; ATP-dependent 6-phosphofructokinase (Trypanosoma brucei brucei), O15648; AID 485367, 2010;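 further: 0% = uninhibited 1x PFK enzyme wells and -100% = no-enzyme wells; nearly all actives have a fitted effect of over 60% in size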
#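 1.25 nM PFK with 0.5 mM F6P and 0.1 mM ATP in 0.1 M TEA pH 8.0, 5 mM MgCl2, incubated 45 min at room temperature; ADP measured by ADP-Glo luminescence; compounds titrated up to 57 uM.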
# ELG1 DNA repair – qHTS screen for small molecules that inhibit ELG1-dependent DNA repair in human embryonic kidney (HEK293T) cells expressing luciferase-tagged ELG1; hit rate 2.3% among 330,000; Potency, µM (titrated, usually from 46.1 µM), without a hit: at the highest dose activity change, negative = inhibition, usual class: inhibitors; HEK293T ELG1-luciferase reporter, luminescence, 16 h; DNA damage induced by 5-fluorouridine; further: on the % scale 0 is the no-effect control and ±100 the full control effect; nearly all actives have a fitted effect of over 55% in size
#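 Step one: seed 2,000 cells per well. Step two: pin-transfer compound or DMSO alongside 5-fluorouridine. Step three: incubate 16 hr, 37 °C, 5% CO2. Step four: add ONE-Glo, wait 30 min, read luminescence.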
# Rango dissoc inh – qHTS Assay for Inhibitors of RanGTP induced Rango (Ran-regulated importin-beta cargo) - Importin beta complex dissociation. Snurportin-1 (Homo sapiens) + GTP-binding nuclear protein Ran (Homo sapiens) + Importin …. Biochemical FRET Rango-importin beta, RanGTP-induced dissociation. Potency, µM (doses to about 46.1 µM), for the others: at the highest dose activity change, negative = inhibition. hit rate 0.071% among 340,000. AID 540253, 2011; calls by dose curve; further: % of control where 0% means no effect; nearly all actives have a fitted effect of over 45% in size
#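 Rango (0.1 uM)–importin beta (0.25 uM) complex; RanGTP-RCC1 trigger; 45 min RT; CFP/YFP FRET read.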
# Tb PGK inh – qHTS Assay to Find Inhibitors of Phosphoglycerate Kinase; PGK/GAPDH coupled, Kinase-Glo luminescence, 60 min; Phosphoglycerate kinase, glycosomal (Trypanosoma brucei brucei), P07378; hit rate 0.043% among 380,000; Potency, µM (top dose mostly 57.5 µM), for the others: top-dose activity change, negative = inhibition, hits mostly inhibitors; AID 602233, 2012; further: on the % scale 0 is the no-effect control and ±100 the full control effect; nearly all actives have a fitted effect of over 60% in size
# Target sequence (P07378 whole entry, looked up): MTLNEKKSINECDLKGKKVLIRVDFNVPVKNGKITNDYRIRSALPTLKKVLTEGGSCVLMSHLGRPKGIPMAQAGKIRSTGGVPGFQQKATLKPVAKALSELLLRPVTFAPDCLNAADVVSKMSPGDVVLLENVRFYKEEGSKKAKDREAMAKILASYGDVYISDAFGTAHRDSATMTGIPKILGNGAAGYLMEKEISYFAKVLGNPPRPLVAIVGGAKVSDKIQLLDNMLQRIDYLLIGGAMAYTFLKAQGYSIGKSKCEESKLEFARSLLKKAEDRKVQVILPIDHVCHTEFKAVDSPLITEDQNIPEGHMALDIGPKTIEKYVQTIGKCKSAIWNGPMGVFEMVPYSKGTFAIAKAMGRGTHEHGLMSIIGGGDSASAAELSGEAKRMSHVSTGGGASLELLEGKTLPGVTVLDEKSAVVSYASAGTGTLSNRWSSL
#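 Luminescent ATP detection (Kinase-Glo Plus) follows a 60-minute room-temperature incubation, with wells lacking PGK as controls. Buffer: 100 mM TEA (pH 7.6), 5 mM MgCl2, 0.01% Tween-20. Coupling enzyme GAPDH (100 nM final) supplies unstable 1,3-BPG in-well.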
# Rango-impB inh – qHTS Assay for Inhibitors of Rango (Ran-regulated importin-beta cargo) - Importin beta complex formation; Importin subunit beta-1 (Homo sapiens), Q14974; Rango CFP/YFP FRET sensor + importin beta, 45 min; Potency, µM (top dose mostly 92.2 µM), for the others: at the highest dose inhibition of complex formation; hit rate 0.031% among 340,000; AID 540263, 2011; calls by dose curve;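 further: 0% = DMSO wells and 100% = buffer wells lacking importin beta; nearly all actives have a fitted effect of over 15% in size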
#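 Inhibition scored from the CFP 486 nm/YFP 530 nm FRET ratio 45 min after adding 0.125 microM importin beta to 50 nM Rango biosensor preincubated 5 min with compound (room temperature, PBS with DTT, Tween-20, BSA). No-importin wells as positive control.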
# PKM2 act – qHTS Assay for Activators of Human Muscle isoform 2 Pyruvate Kinase; Pyruvate kinase PKM (Homo sapiens), P14618; purified PKM2, Kinase-Glo ATP luminescence, activation; response scale: 0% is enzyme alone, no compound; Potency, µM (highest dose often 57.5 µM), inactives show at the top dose activation, most hits filed as activators; hit rate 0.34% among 260,000; AID 1631, 2009; further: on the % scale 0 is the no-effect control and ±100 the full control effect; nearly all actives have a fitted effect of over 55% in size
#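 Purified hPK-M2 (>95% pure) converted ADP (0.1 mM final) to ATP with 0.5 mM PEP in 50 mM imidazole pH7.2, KCl, MgCl2, Tween 20, BSA; 1 h at room temperature. ATP detected by Kinase-Glo luminescence.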
# Starred values were filed as active, the others as inactive; i = inactive; ? = inconclusive; nt = no result shown; [ ] = another dose, or the depositor's remark. Unless noted, the call rests on the fitted dose curve; in most records, active means well fitted curve in the direction sought with a large enough effect; inconclusive means small, poorly fitted or top-dose-only effect, or another doubt; inactive means no such curve, though single readings can be large; an effect the other way counts as inactive or inconclusive. Potency means the concentration at half of the fitted maximal effect.
SMILES,Tb PFK inh,ELG1 DNA repair,Rango dissoc inh,Tb PGK inh,Rango-impB inh,PKM2 act
CCC(COC)Oc1cc(NCc2ccccc2)c2ncn(C(C)C)c2c1 (stereo not given),-2%,18µM*,?,i,?,nt
C/C(Cl)=C/Cn1c(N2CCCC2)nc2c1c(=O)n(C)c(=O)n2C,0%,?,25%,3%,1%,0%
O=C(Nc1nnc(-c2cccs2)o1)c1ccc(S(=O)(=O)N2CCOCC2)cc1,-1%,21µM*,29%,-13%,0%,-2%
O=C(O)c1ccc(N=Nc2c(-c3ccccc3)[nH]oc2=O)cc1,-14%,?,3%,-1%,2%,nt
COc1ccc(CNC(=O)CCc2c(C)c3cc4c(C)coc4c(C)c3oc2=O)cc1OC,nt,nt,nt,-6%,nt,nt
COc1cc(-c2cc(C(=O)Nc3ccccc3N3CCOCC3)c3ccccc3n2)cc(OC)c1OC,-3%,5.8µM*,-1%,-2%,-2%,5%
COc1cccc(C(=O)O/N=C(\N)c2ccccn2)c1,?,?,6%,14µM*,-2%,-94%
Cc1csc(NC(=O)c2nc(-c3ccccc3)n(-c3ccccc3)n2)n1,0%,15µM*,5%,i,3%,1%
O=C(NCc1ccccc1F)c1cccc(NC(=O)N2CCSc3ncccc32)c1,nt,nt,nt,-2%,nt,nt
Cc1ccccc1NC(=O)Cn1nnc(-c2ccc(N3CCOCC3)cc2)n1,2%,21%,-4%,-10%,-2%,-2%
O=C1OCC2OC(O)C(O)C(O)C2OC(=O)c2cc(O)c(O)c(O)c2-c2c(O)c(O)c3oc(=O)c4c(c(O)c(O)c5oc(=O)c2c3c54)-c2c1cc(O)c(O)c2O (stereo not given),0.95µM*,11%,nt,nt,nt,-1%
COc1cccc(CNCCSc2nnnn2C)c1OCc1ccc(Cl)cc1,nt,nt,nt,-3%,nt,nt
CCn1c(C(=O)N2CCC(C(=O)NCCCSC3CCCCC3)CC2)cc2sccc21,0%,21µM*,-16%,2%,-1%,-3%
Cc1c(C(=O)NCc2cccs2)oc2ccc(S(=O)(=O)N3CCOCC3)cc12,8%,10µM*,3%,-2%,2%,9%
CN(c1ccccc1)S(=O)(=O)c1cccc(NC(=O)CSc2n[nH]c(N)n2)c1,1%,21µM*,4%,6%,-4%,14%
COc1cccc(-c2cc(C(F)(F)F)n3ncc(C(=O)N4CCc5ccccc5C4)c3n2)c1,5%,21µM*,-6%,-6%,-1%,2%
NC(CSC(c1ccccc1)(c1ccccc1)c1ccc2c(c1)OCO2)C(=O)O (stereo not given),nt,nt,nt,-8%,nt,nt
COc1ccc(CNc2nc3c(c(=O)n(Cc4ccc(F)cc4)c(=O)n3C)n2C)cc1,4%,18µM*,8%,-8%,-8%,?
CC(C)Oc1cccc(-c2cc(C(=O)N3CCN(c4ncccn4)CC3)c3ccccc3n2)c1,-2%,15µM*,nt,nt,nt,4%
CCN1CCN(C(=O)C2CCCN(c3ncnc4c3nc3n4CCCCC3)C2)CC1 (stereo not given),-4%,?,0%,6%,1%,nt
CCOc1ccc(-c2ccc(/C=C3/C(=N)N4C(C)=CSC4=NC3=O)o2)c([N+](=O)[O-])c1,0%,26µM*,-7%,0%,-4%,-16%
O=C1C(=O)N(CCCc2ccccc2)c2ccccc21,-8%,4%,?,9%,5%,?
COc1ccc(C(=O)/C=C/C(=O)N(Cc2ccc(F)cc2)C(C(=O)NC2CCCCC2)c2ccncc2)c(O)c1 (stereo not given),-1%,18µM*,4%,-2%,0%,1%
CCCCOC(=O)C1=C(C)NC(=O)NC1c1cccc([N+](=O)[O-])c1 (stereo not given),2%,6.5µM*,3%,4%,2%,3%
Clc1ccccc1Cn1nnc2c(NCC3CC3)ncnc21,4%,?,-16%,nt,-1%,8.9µM*
SMILES,Tb PFK inh,ELG1 DNA repair,Rango dissoc inh,Tb PGK inh,Rango-impB inh,PKM2 act
O=C(Nc1ccc(F)cc1)c1oc2ccccc2c1NC(=O)C1CCCCC1,nt,nt,nt,10%,nt,nt
COCCN(CCOC)c1nc(C)nc2c1nc(-c1ccccc1)n2CCCN(C)C,nt,nt,nt,nt,nt,1%
COc1ccc(Nc2ccnc3ccccc23)cc1,1%,16µM*,22%,3%,2%,-4%
O=C(COc1ccc(S(=O)(=O)N2CCOCC2)cc1Cl)NCC1CCCO1 (stereo not given),1%,-2%,-8%,i,0%,?
CCCn1c(CN(C)Cc2ccccc2)nc2c1c(=O)n(C)c(=O)n2C,3%,12µM*,2%,-7%,-4%,4%
CN1CCN(c2ccccc2NC(=O)c2cccc(OCc3ccccc3)c2)CC1,2%,21µM*,15%,-6%,0%,2%
Cc1ccccc1CCN(C(=O)c1csnn1)C(C(=O)NC1CCCC1)c1ccco1 (stereo not given),-7%,-13%,3%,-3%,7%,nt
Cc1ccccc1C(=O)Nc1nnc(SCC(=O)NCc2ccco2)s1,0%,?,5%,1%,3%,-1%
COc1ccc(-n2ncc(C(=O)Nc3cccc(C(F)(F)F)c3)c2C2CCN(C(=O)OC(C)(C)C)CC2)cc1,nt,nt,nt,-1%,nt,nt
CCc1ccc2[nH]c(=O)c(CN(Cc3ccccc3OC)Cc3nnnn3Cc3ccco3)cc2c1,-5%,10µM*,-8%,i,0%,11%
O=C(Nc1ccc(Cl)c(Cl)c1)Oc1ccc(NC(=O)c2ccco2)cc1,13µM*,17%,9%,-10%,0%,-16%
